From PubChem
The list is not random: actives were taken first. Their share in the collection is about 9.9%.
KDM4E inh: blocks human JMJD2E demethylase activity; JMJD2E catalytic domain, FDH-coupled NADH fluorescence (FDH is formaldehyde dehydrogenase); actives 1.6% (n = 230,000); Potency, µM (doses to about 57.1 µM), usual class: inhibitors; also: nearly all actives have a fitted effect of over 50% in size
Tau ThT inhib: tau fibrillization inhibition (ThT binding). P10636. recombinant tau K18 P301L, heparin-induced fibrillization, ThT fluorescence. actives 2.1% (n = 270,000). Potency, µM (top dose mostly 57.4 µM), hits mostly inhibitors; active = well fitted curve in the direction sought with a large enough effect; inconclusive = small, poorly fitted or top-dose-only effect, or another doubt; inactive = no such curve, though single readings can be large; an effect the other way counts as inactive or inconclusive; also: nearly all actives have a fitted effect of over 55% in size
Target sequence (P10636 561-689 P618L limits assumed): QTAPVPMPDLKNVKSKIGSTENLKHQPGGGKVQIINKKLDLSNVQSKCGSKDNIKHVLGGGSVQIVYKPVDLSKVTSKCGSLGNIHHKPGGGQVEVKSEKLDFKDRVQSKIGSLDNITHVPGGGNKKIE
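Heparin-induced fibrillization of the P301L-mutant K18 repeat-domain fragment of human tau was followed by ThT binding in quantitative high-throughput format.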
Tau fluor counter: counter-screen for tau fibril formation inhibitors; tau K18 P301L Alexa594 fluorescence, heparin fibrillization; Potency, µM (series often up to 57.7 µM); actives 0.93% (n = 280,000); active = well fitted curve in the direction sought with a large enough effect; inconclusive = small, poorly fitted or top-dose-only effect, or another doubt; inactive = no such curve, though single readings can be large; an effect the other way counts as inactive or inconclusive; also: nearly all actives have a fitted effect of over 55% in size
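Human tau K18 P301L (15 uM unlabeled, 0.24 uM Alexa 594-labeled) in 100 mM sodium acetate pH 7 with 20 uM heparin, 6 hr at 37 C. ThT 30 uM added, 1 hr ambient; Alexa 594 FP and total fluorescence read at 555/632 nm.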
HPGD block: HPGD (human) dehydrogenase inhibition; P15428; purified HPGD, NADH fluorescence kinetic, PGE2 substrate; Potency, µM, usual class: inhibitors; actives 4.3% (n = 150,000); AID 894
Target sequence (P15428 whole entry, looked up): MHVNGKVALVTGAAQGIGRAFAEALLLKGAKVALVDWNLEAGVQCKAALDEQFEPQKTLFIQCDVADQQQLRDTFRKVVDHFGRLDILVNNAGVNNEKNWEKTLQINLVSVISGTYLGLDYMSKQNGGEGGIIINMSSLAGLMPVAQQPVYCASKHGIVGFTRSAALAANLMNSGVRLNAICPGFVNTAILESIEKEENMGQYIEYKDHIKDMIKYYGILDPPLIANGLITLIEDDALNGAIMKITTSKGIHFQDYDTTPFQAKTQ
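20 nM HPGD preincubated 15 min at room temperature with compound in 50 mM Tris-HCl pH 8, 0.01% Tween 20. Started with 1 mM NAD+ and 30 uM prostaglandin E2; NADH fluorescence (360/450 nm) read 5 times over 30-s intervals, last minus first.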
ALDH1A1 block: blocks purified human ALDH1A1 activity; P00352; Purified ALDH1A1, NADH fluorescence, propionaldehyde substrate; Potency, µM (top dose mostly 75.3 µM), actives largely listed as inhibitors; actives 7.3% (n = 220,000); AID 1030
Tau fibril FP: inhibitors of human tau fibril formation; P10636; K18 P301L tau heparin fibrillization, Alexa594 FP, 6 h; Potency, µM (series often up to 57.7 µM), usual class: inhibitors; actives 0.39% (n = 280,000); active = well fitted curve in the direction sought with a large enough effect; inconclusive = small, poorly fitted or top-dose-only effect, or another doubt; inactive = no such curve, though single readings can be large; an effect the other way counts as inactive or inconclusive; also: nearly all actives have a fitted effect of over 55% in size
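Quantitative HTS format: compounds meet 15 uM recombinant K18 P301L tau and Alexa 594-tau tracer in 100 mM sodium acetate pH 7; 20 uM heparin triggers fibrillization at 37 C over 6 hr; FP gives the signal.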
Hits are given with their value; n = inactive; u = inconclusive; x = not tested or not shown; [ ] = another dose, or the depositor's remark. Unless noted, calls follow the shape of the dose curve; as a rule, active = well fitted inhibition curve with a large enough effect (not every such curve was filed as active); inconclusive = small, poorly fitted or top-dose-only effect, or another doubt; inactive = no such curve, though single readings can be large or run the other way.

SMILES | KDM4E inh | Tau ThT inhib | Tau fluor counter | HPGD block | ALDH1A1 block | Tau fibril FP
Cc1ccccc1OCC(=O)N(Cc1ccc(C(C)C)cc1)C1CCS(=O)(=O)C1 (stereo not given) | x | n | n | x | x | n
CCCC(=O)N1CCN(c2ccc(NC(=O)c3ccc(OCC)c([N+](=O)[O-])c3)cc2)CC1 | n | u | n | n | n | n
COc1cccc(-c2nc(CS(=O)(=O)CC(=O)Nc3c(C)cc(C)cc3C)c(C)o2)c1 | x | n | n | x | x | n
OCCC1CN(Cc2ccc3nonc3c2)CCN1Cc1ccsc1 (stereo not given) | n | n | n | x | 18.9µM | n
Cc1ccccc1N=C1NN=C(c2ccccc2F)CS1 | n | 28.2µM | n | n | u | u
Cc1ccc(S(=O)(=O)NCC2CCC(C(=O)NCc3ccccn3)CC2)cc1 (stereo not given) | n | n | n | x | 7.94µM | n
Cc1ccc(S(=O)(=O)N/N=C2/CC(c3ccccc3)Oc3ccccc32)cc1[N+](=O)[O-] (stereo not given) | n | u | u | n | 7.1µM | u
Cc1ccc(S(=O)(=O)/C=C\C#N)cc1 | n | u | n | 3.5µM | 0.011µM | u
O=C(COC(=O)C1CC1)Nc1ccc2c(c1)OCO2 | n | n | n | x | n | n
O=C(CN1c2ccccc2Sc2ccccc21)N/N=C/c1ccccc1 | n | n | u | x | x | n
Cc1cccnc1NC(=S)Nc1ccc(Br)cc1Cl | u | n | n | x | u | n
O=C(CCC(=O)c1ccccc1)Nc1ccc(F)c(Cl)c1 | x | n | n | x | x | n
COc1ccc(CNc2nc(SCc3ccc(Cl)cc3)nc3ccccc23)cc1 | x | n | n | x | x | n
N#Cc1c(-c2cccs2)nc(SCC(=O)c2cccs2)[nH]c1=O | n | u | n | 16µM | n | n
Cc1cccc(CNC(=O)Cc2ccc(NC(=O)N3CCCCc4ccccc43)cc2)c1 | x | n | n | x | x | n
CCc1ccc(C(=O)c2cn(CC(=O)Nc3cccc(OC)c3)c3cc4c(cc3c2=O)OCO4)cc1 | x | n | u | x | x | u
CS(=O)(=O)N(CC(=O)NCC1CCCO1)c1cccc([N+](=O)[O-])c1 (stereo not given) | n | u | n | x | n | n
Cc1cc(Nc2cccc(Cl)c2)nc2ccc(NC(=O)Cc3cccc(C(F)(F)F)c3)cc12 | x | u | 4µM[quencher] | x | x | u
Cc1cccc(-c2nc3c4ccccc4nc(NCc4ccc(Cl)cc4)n3n2)c1 | x | n | n | x | x | n
COc1cc(/C=N/N(C)c2ccccc2)ccc1O | n | 13µM | u | n | n | n
O=[N+]([O-])c1ccc(Cl)c(/C=N/n2c(COc3ccccc3)n[nH]c2=S)c1 | n | u | n | 8.91µM | 14.1µM | n
C/C(=N/O)c1ccccn1 | 18µM | n | n | x | n | n
COc1ccc([N+](=O)[O-])cc1N(CC(=O)NCCC1=CCCCC1)S(C)(=O)=O | n | n | n | n | n | n
CC1CCN(c2ccc(C=O)o2)CC1 | n | n | n | x | 14µM | n
CCOC(=O)CSc1c(-c2ccccc2)c2cc(Cl)ccc2[nH]c1=O | n | n | n | 18µM | u | n
SMILES | KDM4E inh | Tau ThT inhib | Tau fluor counter | HPGD block | ALDH1A1 block | Tau fibril FP
COc1ccc(OCc2nnc3n2N=C(c2ccc(OC)cc2)CS3)cc1 | n | n | n | n | u | n
Cc1ccc(C)n1-c1ccc(-c2ccnc(N)n2)cc1 | u | u | n | x | u | n
S=C(NCCN1CCOCC1)NC1CCCCC1 | n | x | n | x | x | n
O=C1c2cccc([N+](=O)[O-])c2C(=O)N1CCO | n | n | n | x | n | n
CCCC(C)NC(=O)c1sc2nc3n(c(=O)c2c1C)CCC3 (stereo not given) | n | n | n | x | n | n
CC(C)c1ccc(-c2nnc3n(CCc4ccccc4)c(=O)c4ccccc4n23)cc1 | x | n | n | x | x | n
COc1ccccc1CN1CCCC(C(=O)N2CCCCC2)C1 (stereo not given) | u | n | n | x | x | n
COc1ccc(N2CCN(C(=O)Cc3noc4ccc(C)cc34)CC2)cc1 | x | n | n | x | x | n
COC(=O)c1ccc(CSc2cc(C)c3cc(C)cc(C)c3n2)o1 | n | u | n | x | 13µM | n
CC(Sc1nnnn1-c1ccccc1)C(=O)Nc1ccc(Cl)cn1 (stereo not given) | n | n | n | n | 5µM | n
Clc1ccc(Nc2ccc(NCc3ccccc3)nn2)cc1 | u | u | 13µM[quencher] | 5.6µM | n | n
O=C(O)Cc1cc(Cl)ccc1O | x | x | x | n | n[13.5 µM] | x
CC(C)(Oc1ccc(Cl)cc1)C(=O)N/N=C/c1cn[nH]c1-c1ccccc1 | n | n | n | n | 8.91µM | n
S=C1NC2CCCCC2N1 (stereo not given) | n | n | n | x | n | n
CCCCC(=NCCc1c(C)[nH]c2ccc(OC)cc12)C1=C(O)CC(c2ccccc2)CC1=O (stereo not given) | 25µM | n | n | x | n | u
CCOC(=O)C1(Cc2cccc(Cl)c2)CCCN(CCO)C1 (stereo not given) | n | n | n | x | n | n
O=C1CC(c2ccccc2)CC(=O)C1Sc1ccc(Cl)cc1 (stereo not given) | n | u | n | u | u | n
Cc1ccc(C(C)C)c(OCc2ccc(C(=O)N/N=C/c3cccc(O)c3O)cc2)c1 | 4.5µM | u | u | n | n | n
COc1ccc(CNC(=O)CN(C(=O)c2ccc(CN3CCOCC3)o2)C2CCCC2)cc1 | n | n | n | n | 11.2µM | n
N#Cc1c2n(c3c(=S)nc[nH]c13)CCCCC2 | n | n | n | n | 18.9µM | n
COc1ccc(-c2csc(-c3ccc(C(=O)O)cc3)n2)cc1 | u | n | n | x | u | n
Cc1cc(C)c2[nH]c(=O)c(CN(Cc3cccnc3)C(=S)NCCCN(C)C)cc2c1 | u | n | n | x | u | n
O=C(CSc1nc2ccccc2n1CCc1ccccc1)c1ccc(O)c(O)c1 | 22µM | u | 25µM[quencher] | x | 14µM | n
